This is part of a sample that, as a whole, favours compounds with a hit. Of some 83,000 tested, about 20% had one in any assay.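 Single-concentration screen, 48 h exposure, 96-well plates. Endpoint: percent growth. Below 10 = active.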 A number with no mark means an inactive call. Active and inactive are the calls of the source.
What follows are molecules tested on MDA-MB-468 breast (assay: NCI-60 one-dose screen, 48 h (100 = growth as untreated, 0 = no growth, -100 = all killed)). Details: 10 µM unless noted.
`CC[C@H](CC[C@@H](C)[C@H]1CC[C@H]2[C@@H]3CC[C@@H]4CC(=O)/C(=C\c5ccncc5)C[C@]4(C)[C@H]3CC[C@]12C)C(C)C` gave a growth of 105%.
`NC(=O)NNC(=O)c1ccccc1` was tested, and the growth was 110%.
In the case of `COc1ccc(-c2nc3ccc(-c4nc5ccc(N6CCN(c7ccncc7)CC6)cc5[nH]4)cc3[nH]2)cc1OC`, the growth is reported as -46.3% (active).
With `O=C(Nc1ccc(Br)c(Cl)c1)c1cc(F)ccc1O` the growth was -24.5% (active).
`Cc1cccc(-c2nc(Nc3ccc4ncsc4c3)c3ccccc3n2)n1` gave a growth of 72.3%.
With `COC(=O)Nc1nc2ccc(S(=O)c3ccccc3)cc2[nH]1` (stereo not given) the growth was 33.8%.
Molecule `CN1CCN(C(=O)[C@@]2(C)CC[C@]3(C)CC[C@]4(C)C(=CC[C@@H]5[C@@]6(C)C/C(=C/c7ccncc7)C(=O)C(C)(C)[C@@H]6CC[C@]54C)[C@@H]3C2)CC1` has a growth of 37.5%.
`COc1cccc(C(=O)Nc2ccc(CN3CCc4nc5cc(OC)c(OC)cc5cc43)cc2)c1` showed a growth of 63.6%.
`CSc1nc2ccc(C)cc2cc1/C=N/O` was tested, and the growth was 101%.
`COc1cc(NCCCCCN)c2ncccc2c1` showed a growth of 114%.
In the case of `COC(=O)C[Se]C(=O)Cc1c(C)n(C(=O)c2ccc(Cl)cc2)c2ccc(OC)cc12`, the growth is reported as -18.4% (active).
With `Cc1ccc(C(SCC(N)C(=O)O)(c2ccccc2)c2ccc(C)cc2)cc1` (stereo not given) the growth was -1.71% (active).
Work on `O=[N+]([O-])c1c(Cl)ncnc1Cl` yielded a growth of 101%.
Molecule `CC1CCN(CCCCCOc2ccc3oc4ccc(Cl)cc4c(=O)c3c2)CC1` has a growth of 54.5%.
With `CCOC(=O)c1nn(C2CCCCO2)c2ccc(NC(=O)Cn3nnc4ccccc43)cc12` (stereo not given) the growth was 105%.
Work on `CN1CCN(C(=O)[C@]23CCC(C)(C)C[C@H]2C2=CC[C@@H]4[C@@]5(C)C/C(=C/c6cccnc6)C(=O)C(C)(C)[C@@H]5CC[C@@]4(C)[C@]2(C)CC3)CC1` yielded a growth of 34.3%.
`CN1CCN(c2ccc(NC3=C(Cl)C(=O)c4ncccc4C3=O)cc2C#N)CC1` was tested, and the growth was -65% (active).
`CC(=O)Nc1cc(F)cc(C(F)(F)F)c1Cl` was tested, and the growth was 86.3%.
`O=C(O)C(C(=O)O)c1cccc2ccccc12` was tested, and the growth was 101%.
Work on `CCc1nnc(NC(=O)c2ccoc2COc2ccccc2)s1` yielded a growth of 52.7%.
For `CC(=O)NC(C)(C)C(=O)N[C@@H](C)C(=O)NC(C)(C)C(=O)N[C@@H](C)C(=O)NC(C)(C)C(=O)N[C@@H](C)C(=O)N[C@@H](CCC(N)=O)C(=O)NC(C)(C)C(=O)N[C@H](C(=O)NC(C)(C)C(=O)NCC(=O)N[C@@H](CC(C)C)C(=O)NC(C)(C)C(=O)N1CCC[C@H]1C(=O)N[C@H](C(=O)NC(C)(C)C(=O)NC(C)(C)C(=O)N[C@@H](CCC(N)=O)C(=O)N[C@@H](CCC(N)=O)C(=O)N[C@H](CO)CC1CCCCC1)C(C)C)C(C)C`, the growth was 3.04% [5 µM] (active).
Molecule `COC(=O)CCCCCCN=Cc1c(O)c(O)c(C(C)C)c2cc(C)c(-c3c(C)cc4c(C(C)C)c(O)c(O)c(C=NCCCCCCC(=O)OC)c4c3O)c(O)c12` has a growth of 47.1%.
Work on `Cc1nnc(/N=C2\NC(=O)/C(=C/c3ccsc3)S2)s1` yielded a growth of 110%.
With `COc1ccc(C(O)c2cc3c(N)c(C(=O)Nc4cccc(Br)c4C)sc3nc2C)cc1` (stereo not given) the growth was 7.52% (active).
Molecule `N#C/C(=C\c1cccc2cnccc12)n1nnc2cccc(F)c21` has a growth of 31.9%.
`Cc1cc(N2CCCCCC2)nc(N2CCN(CC(=O)Nc3ccc4c(ccn4Cc4ccccc4)c3)CC2)n1` gave a growth of 17.4%.
`CCC([N+](=O)[O-])S(=O)(=O)c1ccc(C)cc1` (stereo not given) gave a growth of 91.3%.
In the case of `CCCCCc1cc[n+](CC(=O)c2ccc([N+](=O)[O-])cc2)cc1`, the growth is reported as 11.8%.
`O=C(Nc1ccc(Cl)c(C(F)(F)F)c1)Nc1ccc2oc(=O)ccc2c1` showed a growth of 24.8%.
Work on `O=C(O)C1[S][Sb]([CH](C(=O)O)[CH](C(=O)O)[Sb]2[S]C(C(=O)O)C(C(=O)O)[S]2)[S]C1C(=O)O` (stereo not given) yielded a growth of 81.6%.
`CCOC(=O)/C(O)=C(\C=N\C(=S)Nc1ccc(Cl)c(Cl)c1)C(=O)OCC` gave a growth of 102%.
With `CC(C)C[C@H](NC(=O)CCn1ccc2ccccc2c1=O)B(O)O` the growth was 6.61% (active).
`Nc1ccc(S(=O)(=O)Nc2ccsc2-c2nc(-c3ccccc3)no2)cc1` showed a growth of 43.1%.
For `O=C1/C(=C/c2ccccc2F)CNC/C1=C\c1ccccc1F`, the growth was -59.7% (active).
Molecule `COc1ccc(NC(=O)C2CC3C=CC2C3)c([N+](=O)[O-])c1` (stereo not given) has a growth of 93.1%.
In the case of `COc1ccc(C(=O)/C=C/c2c(C(F)(F)F)nc3ccccn23)cc1OC`, the growth is reported as -59.9% (active).
`Cn1nc(-c2ccc(Cl)cc2)nc2c(=O)n(C)c(=O)nc1-2` was tested, and the growth was -73.2% (active).
With `O=S(=O)(NCCCNc1cc(-c2cn(-c3ccccc3)nc2-c2cccc(O)c2)ccn1)c1ccc(F)cc1` the growth was -1.5% (active).
`COC(=O)C1=C(C(=O)ON)[C@@H]2C=C[C@@]1([C@@H](Cc1ccccc1)Nc1ccccc1)O2` was tested, and the growth was -38.8% (active).
Work on `O=Cc1ccc2nc(C(Cl)(Cl)Cl)ccc2c1` yielded a growth of 95.2%.

Source: PubChem BioAssay (NCI)
